Source: the supplement of paper PMC10849652
About 7,900 targets were measured; listed, in parts, are those with a hit and a random draw of the rest. About 0.6% of all pairs of compound and target were hits. Unmarked numbers belong to inactive results.

Tests used:
Assay in all cases: log2 fold change, soluble protein after heating vs DMSO (PISA); higher = thermal stabilisation; K562 cells, 10 uM, 30 min; active = over 0.2 and 3.5 SD of the protein, either way, in both replicates (recomputed)
bafetinib = compound: Cc1ccc(NC(=O)c2ccc(CN3CC[C@H](N(C)C)C3)c(C(F)(F)F)c2)cc1Nc1nccc(-c2cncnc2)n1 [bafetinib]
Outline: (§1)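 Soluble protein was quantified by TMTpro 16plex LC-MS/MS after channel sums were equalised. It was obtained as the supernatant after 21,000xg for 90 min from pooled aliquots of K562 cells (2×10^6 cells/mL, 10 μM compound, 30 min) heated for 3 min across 48°C-58°C and extracted in PBS with 0.5% NP-40 at 4°C. Thermal stability values are relative to control samples and come from duplicates. They are given as log2 fold changes.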

[1] = compound: Cc1cccc(CC(=O)N2CCc3c2ccc(-c2cn(C)c4ncnc(N)c24)c3F)n1
Outline: as §1

nilotinib = compound: Cc1cn(-c2cc(NC(=O)c3ccc(C)c(Nc4nccc(-c5cccnc5)n4)c3)cc(C(F)(F)F)c2)cn1 [nilotinib]
Outline: as §1

[2] = compound: Cc1nc(Nc2n[nH]c3c2CN(C(=O)N[C@H](CN(C)C)c2ccccc2)C3(C)C)c2sccc2n1
Outline: as §1

dasatinib = compound: Cc1nc(Nc2ncc(C(=O)Nc3c(C)cccc3Cl)s2)cc(N2CCN(CCO)CC2)n1 [dasatinib]
Outline: as §1

[3] = compound: Cc1ncc(-c2ccnc(Nc3ccc(S(C)(=O)=O)cc3)n2)n1C(C)C
Outline: as §1

[4] = compound: Cn1cc(-c2ccc3c(c2)CCN3C(=O)Cc2cccc(C(F)(F)F)c2)c2c(N)ncnc21
Outline: as §1

[5] = compound: Cn1cc(-c2ccc3nnc(C(F)(F)c4ccc5ncccc5c4)n3n2)cn1
Outline: as §1

tipifarnib = compound: Cn1cncc1[C@@](N)(c1ccc(Cl)cc1)c1ccc2c(c1)c(-c1cccc(Cl)c1)cc(=O)n2C [tipifarnib]
Outline: as §1

mubritinib = compound: FC(F)(F)c1ccc(/C=C/c2nc(COc3ccc(CCCCn4ccnn4)cc3)co2)cc1 [mubritinib]
Outline: as §1

[6] = compound: NC(=O)Nc1cc(-c2cccc(F)c2)sc1C(=O)N[C@H]1CCCNC1
Outline: as §1

[7] = compound: NC(=O)c1cnc(N[C@@H]2CCCC[C@@H]2N)nc1Nc1cccc(-n2nccn2)c1
Outline: as §1

[8] = compound: NC1(c2ccc(-c3nc4ccn5c(=O)[nH]nc5c4cc3-c3ccccc3)cc2)CCC1
Outline: as §1

[9] = compound: NCC(=O)Nc1ccc(-n2nc(C(F)(F)F)cc2-c2ccc3c(ccc4ccccc43)c2)cc1
Outline: as §1

entinostat = compound: Nc1ccccc1NC(=O)c1ccc(CNC(=O)OCc2cccnc2)cc1 [entinostat]
Outline: as §1

vorinostat = compound: O=C(CCCCCCC(=O)Nc1ccccc1)NO [vorinostat]
Outline: as §1

citarinostat = compound: O=C(CCCCCCNC(=O)c1cnc(N(c2ccccc2)c2ccccc2Cl)nc1)NO [citarinostat]
Outline: as §1

silmitasertib = compound: O=C(O)c1ccc2c(c1)nc(Nc1cccc(Cl)c1)c1ccncc12 [silmitasertib]
Outline: as §1

[10] = compound: O=C1NC(=O)C(c2cnc3ccccn23)=C1c1cn2c3c(cc(F)cc13)CN(C(=O)N1CCCCC1)CC2
Outline: as §1

[11] = compound: c1cc(OCCN2CCCCC2)cc(-c2n[nH]c3ccc(-c4nnc[nH]4)cc23)c1
Outline: as §1

Sequence of UniProt P49754 (P49754 whole entry, looked up): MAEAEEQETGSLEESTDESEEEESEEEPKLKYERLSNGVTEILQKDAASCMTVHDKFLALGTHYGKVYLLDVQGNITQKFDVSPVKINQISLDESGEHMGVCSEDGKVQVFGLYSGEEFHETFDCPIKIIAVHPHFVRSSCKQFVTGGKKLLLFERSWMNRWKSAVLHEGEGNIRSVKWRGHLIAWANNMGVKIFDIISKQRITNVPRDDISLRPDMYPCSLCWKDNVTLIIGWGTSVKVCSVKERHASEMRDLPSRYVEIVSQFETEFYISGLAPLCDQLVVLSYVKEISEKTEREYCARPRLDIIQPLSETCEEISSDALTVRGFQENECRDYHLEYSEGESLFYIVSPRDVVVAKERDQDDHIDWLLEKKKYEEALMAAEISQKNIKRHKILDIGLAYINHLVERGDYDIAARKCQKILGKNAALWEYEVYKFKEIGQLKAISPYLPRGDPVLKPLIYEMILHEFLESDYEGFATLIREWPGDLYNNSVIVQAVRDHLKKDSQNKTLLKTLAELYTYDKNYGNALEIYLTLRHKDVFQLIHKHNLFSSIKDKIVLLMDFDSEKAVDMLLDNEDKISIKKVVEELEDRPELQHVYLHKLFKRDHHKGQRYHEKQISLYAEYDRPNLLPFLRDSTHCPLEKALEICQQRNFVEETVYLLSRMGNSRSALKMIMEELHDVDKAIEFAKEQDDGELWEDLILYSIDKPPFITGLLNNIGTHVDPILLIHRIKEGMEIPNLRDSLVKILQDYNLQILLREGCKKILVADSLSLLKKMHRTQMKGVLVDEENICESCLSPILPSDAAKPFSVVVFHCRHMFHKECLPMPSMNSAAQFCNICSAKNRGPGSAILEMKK
Sequence of UniProt Q8TBZ6 (Q8TBZ6 whole entry, looked up): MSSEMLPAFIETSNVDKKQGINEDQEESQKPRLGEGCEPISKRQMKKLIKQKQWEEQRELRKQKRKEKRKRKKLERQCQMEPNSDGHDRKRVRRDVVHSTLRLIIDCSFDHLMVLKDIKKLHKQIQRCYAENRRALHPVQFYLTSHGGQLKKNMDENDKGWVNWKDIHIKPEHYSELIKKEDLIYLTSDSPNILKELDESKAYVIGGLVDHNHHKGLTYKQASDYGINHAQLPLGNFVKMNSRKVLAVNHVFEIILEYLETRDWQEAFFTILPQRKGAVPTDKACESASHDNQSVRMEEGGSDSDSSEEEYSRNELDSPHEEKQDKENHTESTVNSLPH
Sequence of UniProt P28908 (P28908 whole entry, looked up): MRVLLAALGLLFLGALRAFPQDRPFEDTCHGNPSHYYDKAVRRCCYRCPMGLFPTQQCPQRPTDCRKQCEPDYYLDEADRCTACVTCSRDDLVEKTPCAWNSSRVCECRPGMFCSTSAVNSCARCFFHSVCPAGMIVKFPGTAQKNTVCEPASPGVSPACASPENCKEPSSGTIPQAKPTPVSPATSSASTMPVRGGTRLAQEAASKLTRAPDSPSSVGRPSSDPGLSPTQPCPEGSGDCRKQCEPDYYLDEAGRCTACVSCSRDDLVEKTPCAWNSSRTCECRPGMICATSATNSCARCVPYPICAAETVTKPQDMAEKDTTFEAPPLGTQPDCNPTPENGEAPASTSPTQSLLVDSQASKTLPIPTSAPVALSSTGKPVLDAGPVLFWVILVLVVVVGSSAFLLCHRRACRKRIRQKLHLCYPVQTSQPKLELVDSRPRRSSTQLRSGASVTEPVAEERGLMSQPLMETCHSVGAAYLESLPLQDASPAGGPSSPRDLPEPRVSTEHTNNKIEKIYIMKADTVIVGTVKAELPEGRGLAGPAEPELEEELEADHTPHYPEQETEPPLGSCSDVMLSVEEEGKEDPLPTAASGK
Sequence of UniProt Q9Y2L5 (Q9Y2L5 whole entry, looked up): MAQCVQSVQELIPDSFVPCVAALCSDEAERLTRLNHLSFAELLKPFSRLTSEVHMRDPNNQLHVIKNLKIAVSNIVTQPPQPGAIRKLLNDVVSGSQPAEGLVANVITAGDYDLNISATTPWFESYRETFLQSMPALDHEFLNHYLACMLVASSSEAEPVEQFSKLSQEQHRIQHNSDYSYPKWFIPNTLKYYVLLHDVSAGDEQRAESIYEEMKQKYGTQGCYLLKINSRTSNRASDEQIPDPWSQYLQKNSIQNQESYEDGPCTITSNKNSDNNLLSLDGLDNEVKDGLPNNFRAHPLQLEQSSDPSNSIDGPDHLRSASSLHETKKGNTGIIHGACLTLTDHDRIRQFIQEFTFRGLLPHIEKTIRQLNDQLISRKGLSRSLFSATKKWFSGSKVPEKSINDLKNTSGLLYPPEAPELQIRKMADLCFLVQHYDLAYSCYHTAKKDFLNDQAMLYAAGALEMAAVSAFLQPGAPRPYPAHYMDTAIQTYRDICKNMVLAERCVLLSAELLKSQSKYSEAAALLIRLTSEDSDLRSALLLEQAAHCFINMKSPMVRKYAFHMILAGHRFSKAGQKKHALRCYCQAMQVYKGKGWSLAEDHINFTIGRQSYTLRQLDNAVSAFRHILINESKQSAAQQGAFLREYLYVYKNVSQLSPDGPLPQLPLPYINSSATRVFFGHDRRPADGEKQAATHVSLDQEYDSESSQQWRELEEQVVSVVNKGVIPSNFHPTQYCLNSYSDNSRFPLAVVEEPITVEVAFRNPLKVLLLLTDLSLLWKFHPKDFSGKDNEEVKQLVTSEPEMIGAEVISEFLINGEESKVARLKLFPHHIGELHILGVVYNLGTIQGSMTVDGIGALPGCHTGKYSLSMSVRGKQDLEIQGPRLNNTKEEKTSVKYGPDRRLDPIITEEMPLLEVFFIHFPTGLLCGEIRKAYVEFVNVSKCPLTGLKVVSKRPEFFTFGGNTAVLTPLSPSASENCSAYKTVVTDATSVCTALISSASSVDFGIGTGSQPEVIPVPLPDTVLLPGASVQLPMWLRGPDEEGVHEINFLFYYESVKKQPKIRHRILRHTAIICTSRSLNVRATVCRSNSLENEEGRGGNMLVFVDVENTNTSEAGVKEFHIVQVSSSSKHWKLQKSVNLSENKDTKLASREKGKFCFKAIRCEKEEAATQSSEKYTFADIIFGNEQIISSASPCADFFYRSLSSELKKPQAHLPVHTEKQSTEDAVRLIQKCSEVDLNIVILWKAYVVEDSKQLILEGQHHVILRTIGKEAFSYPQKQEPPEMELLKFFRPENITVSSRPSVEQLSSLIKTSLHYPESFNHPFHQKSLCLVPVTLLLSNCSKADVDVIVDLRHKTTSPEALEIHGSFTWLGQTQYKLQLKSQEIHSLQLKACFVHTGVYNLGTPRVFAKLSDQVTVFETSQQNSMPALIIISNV
Sequence of UniProt Q5VIR6 (Q5VIR6 whole entry, looked up): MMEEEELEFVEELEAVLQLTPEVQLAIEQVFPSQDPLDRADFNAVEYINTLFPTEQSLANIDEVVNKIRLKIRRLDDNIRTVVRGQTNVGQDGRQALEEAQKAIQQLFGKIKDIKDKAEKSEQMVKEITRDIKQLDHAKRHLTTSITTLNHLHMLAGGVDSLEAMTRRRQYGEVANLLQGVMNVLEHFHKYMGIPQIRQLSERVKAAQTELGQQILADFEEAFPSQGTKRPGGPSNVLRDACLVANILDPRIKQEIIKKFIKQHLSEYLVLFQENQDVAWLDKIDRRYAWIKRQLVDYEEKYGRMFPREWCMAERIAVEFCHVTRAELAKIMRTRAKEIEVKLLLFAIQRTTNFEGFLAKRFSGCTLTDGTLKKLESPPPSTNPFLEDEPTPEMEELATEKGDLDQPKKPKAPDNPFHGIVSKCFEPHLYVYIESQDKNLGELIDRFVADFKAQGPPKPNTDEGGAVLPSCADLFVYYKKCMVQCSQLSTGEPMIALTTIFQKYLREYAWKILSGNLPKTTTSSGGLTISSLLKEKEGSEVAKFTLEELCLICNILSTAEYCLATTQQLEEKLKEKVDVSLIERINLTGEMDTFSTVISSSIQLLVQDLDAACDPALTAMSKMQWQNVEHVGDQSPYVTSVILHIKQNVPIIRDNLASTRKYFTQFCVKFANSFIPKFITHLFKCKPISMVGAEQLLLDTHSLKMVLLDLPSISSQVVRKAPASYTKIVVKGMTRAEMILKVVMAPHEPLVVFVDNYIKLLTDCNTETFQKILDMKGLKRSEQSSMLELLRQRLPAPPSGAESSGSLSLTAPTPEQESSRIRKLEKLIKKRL
Sequence of UniProt Q8IZ69 (Q8IZ69 whole entry, looked up): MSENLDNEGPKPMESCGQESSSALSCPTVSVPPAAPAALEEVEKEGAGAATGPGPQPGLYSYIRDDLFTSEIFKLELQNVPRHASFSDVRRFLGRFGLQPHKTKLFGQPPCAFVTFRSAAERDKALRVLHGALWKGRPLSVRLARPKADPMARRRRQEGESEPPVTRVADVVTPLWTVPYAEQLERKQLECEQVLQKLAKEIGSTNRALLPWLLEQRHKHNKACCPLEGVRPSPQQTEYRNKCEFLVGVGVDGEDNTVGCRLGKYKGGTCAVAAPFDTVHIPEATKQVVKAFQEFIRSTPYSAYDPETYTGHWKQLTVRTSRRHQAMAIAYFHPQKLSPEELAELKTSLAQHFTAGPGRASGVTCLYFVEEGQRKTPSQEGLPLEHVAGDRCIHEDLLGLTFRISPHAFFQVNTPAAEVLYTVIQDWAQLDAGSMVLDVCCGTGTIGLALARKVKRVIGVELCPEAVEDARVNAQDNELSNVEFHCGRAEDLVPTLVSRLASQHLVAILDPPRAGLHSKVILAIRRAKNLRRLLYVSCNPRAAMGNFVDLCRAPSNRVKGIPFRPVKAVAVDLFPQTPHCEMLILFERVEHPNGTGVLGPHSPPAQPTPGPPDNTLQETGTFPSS

Target | log2 fold change (bafetinib) | log2 fold change [1] | log2 fold change (nilotinib) | log2 fold change [2] | log2 fold change (dasatinib) | log2 fold change [3] | log2 fold change [4] | log2 fold change [5] | log2 fold change (tipifarnib) | log2 fold change (mubritinib) | log2 fold change [6] | log2 fold change [7] | log2 fold change [8] | log2 fold change [9] | log2 fold change (entinostat) | log2 fold change (vorinostat) | log2 fold change (citarinostat) | log2 fold change (silmitasertib) | log2 fold change [10] | log2 fold change [11]
TNFRSF8 (UniProt P28908) | 0.01 | -0.089 | 0.074 | -0.049 | 0.032 | 0.043 | 0.014 | 0.032 | 0.042 | 0.069 | -0.12 | 0.128 | 0.106 | 0.025 | -0.066 | -0.078 | -0.003 | -0.052 | -0.053 | -0.025
WDCP (UniProt Q9H6R7) | -0.052 | -0.05 | -0.149 | -0.12 | -0.074 | -0.035 | -0.099 | -0.001 | -0.029 | 0 | 0.062 | 0.049 | -0.011 | -0.025 | 0.019 | 0.037 | 0.118 | 0.172 | -0.033 | -0.035
VPS8 (UniProt Q8N3P4) | 0.073 | 0.043 | -0.162 | -0.018 | -0.107 | 0.035 | -0.018 | -0.083 | -0.078 | 0.043 | -0.035 | -0.125 | -0.15 | -0.088 | 0.077 | 0.158 | -0.004 | 0.078 | -0.006 | -0.012
VPS13B (UniProt Q7Z7G8) | -0.075 | -0.012 | -0.005 | 0.049 | 0.047 | -0.004 | 0.005 | 0.029 | 0.037 | 0.01 | -0.064 | -0.033 | -0.069 | -0.039 | -0.033 | 0.041 | 0.018 | 0.038 | -0.043 | -0.03
TRAPPC8 (UniProt Q9Y2L5) | -0.037 | 0.044 | -0.055 | -0.04 | -0.133 | 0.059 | 0 | 0.004 | -0.013 | 0.045 | -0.039 | -0.082 | -0.168 | -0.028 | 0.042 | 0.053 | 0.051 | 0.07 | -0.016 | -0.205
TRMT10A (UniProt Q8TBZ6) | 0.006 | -0.022 | 0.005 | -0.018 | -0.059 | -0.002 | 0.104 | 0.008 | -0.022 | 0.05 | 0.015 | -0.005 | -0.075 | -0.109 | -0.039 | -0.003 | -0.013 | -0.023 | 0.007 | -0.02
TXNRD1 (UniProt Q16881) | -0.012 | -0.011 | 0.097 | -0.013 | -0.013 | -0.002 | 0.067 | 0.021 | -0.107 | 0.225 (active) | -0.082 | -0.052 | -0.077 | -0.007 | -0.027 | -0.005 | 0.017 | -0.036 | -0.122 | 0.006
VPS53 isoform 4 (UniProt Q5VIR6) | -0.04 | 0.036 | -0.1 | -0.148 | -0.087 | 0.037 | -0.035 | -0.027 | -0.061 | 0.003 | -0.036 | -0.062 | -0.105 | -0.021 | 0.052 | 0.018 | 0.025 | 0.063 | -0.066 | -0.02
TRMT2A (UniProt Q8IZ69) | 0.059 | -0.001 | 0.021 | -0.048 | -0.019 | -0.064 | 0 | 0.009 | 0.03 | -0.005 | -0.031 | -0.128 | -0.091 | -0.003 | 0.022 | 0.03 | -0.03 | -0.003 | 0.018 | -0.062
VPS41 (UniProt P49754) | -0.134 | 0.034 | -0.012 | -0.039 | -0.094 | -0.03 | 0 | 0.013 | -0.084 | 0.08 | -0.006 | -0.163 | -0.267 (active) | -0.163 | 0.083 | 0.072 | 0.082 | -0.006 | -0.046 | -0.056
UBA6 | 0.009 | 0.036 | 0.062 | -0.137 | -0.035 | -0.024 | 0.016 | -0.024 | -0.075 | 0.228 (active) | -0.048 | -0.065 | -0.14 | -0.047 | 0.05 | 0.011 | 0.052 | -0.004 | -0.046 | -0.004
